Assay results taken from PubChem BioAssay AID504441 (Broad Institute, 2011).
The campaign covered roughly 310,000 compounds. About 1,300 (0.42%) were called active. The sample holds actives, similar compounds and a random draw of the others, so the mix is not that of the screen. Unmarked numbers belong to inactive results. Rule as the data show it: active = inhibition above about 50%; inactive = the rest.

Molecular target: Dual specificity tyrosine-phosphorylation-regulated kinase 1A (Rattus norvegicus) (UniProt Q63470)
Test: rat Dyrk1A kinase inhibitors, primary screen, biochemical, single point, plate reader (AID 504441);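 also: plate controls were vehicle with enzyme for no effect and no enzyme for full effect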
Conditions: ADP-Glo luminescence, NFATc1 peptide, at 12.5 µM, active compounds read high

| SMILES | inhibition |
| --- | --- |
| OCC(O)C1OCOC(C(O)CO)C1O (stereo unspecified) | -1.78% |
| Cc1ccc(S(=O)(=O)n2oc(=O)c(C3CCCCC3)c2N)cc1 | -0.128% |
| O=C1N=C(N2CCc3ccccc3C2)S/C1=C\c1ccc(O)cc1 | 70.6% (active) |
| NN=C(NN=Cc1ccccc1)c1ccccc1 | -4.79% |
| COc1ccc(Cl)cc1C=CC=Nc1ccc(S(N)(=O)=O)cc1 | -0.507% |
| CNN/C(N=Cc1ccc([N+](=O)[O-])s1)=N\S(=O)(=O)c1cc(C)c(Cl)cc1SCc1ccccc1 | 1.25% |
| CCCCNC(=O)C(C)N(CCN(C)C)C(=O)CCCN1C(=O)NC(c2ccc(Cl)cc2)C(C(=O)OCc2ccccc2)=C1C (stereo unspecified) | 5.26% |
| COc1ccc(CNCCCn2cnc3c(OCc4ccccc4)ncnc32)cc1 | 6.66% |
| O=C(COC(=O)c1ccc(F)cc1)Nc1ccc2c(c1)OCO2 | -0.789% |
| CC(C)(C)OC(=O)N(Cc1ccccc1)Cc1ccc(OCc2cccc(NC(=O)c3ccccc3)c2)cc1 | -3.26% |
| CCOC(=O)C1C(c2ccc(O)cc2)NC(=O)NC1(O)C(F)(F)F (stereo unspecified) | 2.32% |
| CC(C)OC(=O)c1ccc(NCc2cc(O)ccc2O)cc1Cl | 0.287% |
| CCC1(C)COC(c2ccc(OC)c(OC)c2)OC1 (stereo unspecified) | 2.1% |
| CCc1nnc(NC(=O)c2cc(S(=O)(=O)N3CCN(CC)CC3)ccc2Cl)s1 | 7.13% |
| O=C(c1cccc(S(=O)(=O)N2CCCCCC2)c1)N1CCN(Cc2ccccc2)CC1 | -0.662% |
| O=C1OCC2=C1C(c1ccc(Cl)cc1)c1cc3c(cc1O2)OCO3 (stereo unspecified) | -1.45% |
| COc1ccc(-c2nc3cc(C)ccn3c2NC2CCCCC2)cc1SC1CCCCC1 | 1.83% |
| CC(C)Sc1nc(N)nc2c1ncn2C1OC(CO)C(O)C1O (stereo unspecified) | -4.63% |
| O=C(NCCc1ccccc1)C1CCN(S(=O)(=O)c2ccc(Br)s2)CC1 | 60.5% (active) |
| CCOCCCNC(=O)C(NC(=O)c1ccc(=O)[nH]c1)c1ccc(C)cc1 (stereo unspecified) | 4% |
| O=S1(=O)CSCS(=O)(=O)C1 | -4.37% |
| O=C(OCC1OC(Oc2ccc(O)cc2)C(O)C(O)C1O)c1ccccc1 (stereo unspecified) | 13.6% |
| O=C(O)c1ccc(NN=CC2=C(N3CCOCC3)/C(=C/c3ccccc3)CC2)cc1 | 17.6% |

| SMILES | inhibition |
| --- | --- |
| CCOCCCNC(=O)C(NC(=O)c1ccc(=O)[nH]c1)c1ccc(Cl)cc1 (stereo unspecified) | 62.1% (active) |
| Cc1nc(N)nc(SCc2ccc([N+](=O)[O-])cc2)c1N | -3.28% |
| CCN1C(=NCCc2cccnc2)N[C@@H](c2ccccc2)[C@H](C(=O)OC)[C@H]1C | -12.5% |
| C[n+]1cccc(C(=O)O)c1 | 0.48% |
| O=C1C=C(NS(=O)(=O)c2ccccc2)C(=O)c2ccccc21 | 0.22% |
| O=C1NC(=O)C(CCc2ccccc2)(c2ccccc2)N1 (stereo unspecified) | -4.85% |
| CC(C)c1cc(N=O)cc(C(C)C)c1O | 7.15% |
| O=C(NC1=CC(=O)c2ccccc2C1=O)c1ccccc1 | -0.529% |
| Cc1cc(C(=O)N/N=C/c2ccc(O)c([N+](=O)[O-])c2)c(C)n1-c1ccc(F)cc1 | -6.46% |
| COc1cccc(C=CC(=O)C=CC=Cc2ccccc2)c1 | -2.98% |
| Cc1ccc(S(=O)(=O)N2C[C@@H]3CCCC[C@@H]3[C@@H](C)[C@H]2c2cn(Cc3ccccc3)c3ccc(F)cc23)cc1 | -0.552% |
| COC(=O)C(C)Oc1ccc2c(c1)O/C(=C\c1cccc(Br)c1)C2=O (stereo unspecified) | -2.95% |
| c1coc(CNc2ncnc3ccccc23)c1 | 6.44% |
| CCOC(=O)Cn1c(-c2cccnc2Cl)nc2ccccc21 | 80.1% (active) |
| C=C(C)Cn1c(N2CCCC2)nc2c1c(=O)[nH]c(=O)n2C | -3.28% |
| COc1ccc(S(=O)(=O)N(C)C[C@H]2Oc3ccc(NS(=O)(=O)c4cccs4)cc3CC(=O)N([C@H](C)CO)C[C@H]2C)cc1 | 55.4% (active) |
| COc1ccc2oc(C(=O)NCc3ccco3)c(C)c2c1 | 19.2% |
| CCn1c(-c2cccnc2Cl)nc2cc(C)c(C)cc21 | 2.9% |
| CCN1C(=NCCc2cccnc2)N[C@@H](c2ccccc2)C(C(=O)OC)=C1C | 53.7% (active) |
| Oc1ccc(-c2nc3ccccc3nc2-c2ccc(O)cc2O)c(O)c1 | 76.3% (active) |
| CCC1([N+](=O)[O-])COC(c2ccc(C(C)C)cc2)OC1 (stereo unspecified) | -3.06% |
| CN1c2ccc(C=O)c3c(C=O)ccc(c23)N(C)C1(C)C | 91.2% (active) |
| CN(c1ccc(O)cc1)c1nc(-c2cccnc2)cs1 | 3.73% |
